The nature of experiment [1]: Caspase-3/7 induction in HepG2 cells by small molecules, qHTS assay (AID 1346978). Also: nearly all actives have a fitted effect of over 15% in size. Also: potency is read from the fitted curve at half-maximal effect. Put shortly: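 Wild-type HepG2 cells, 2,000/well, settled 5 hr at 37 C and 5% CO2, then compound-treated for 17 hr; caspase-3/7 activity read by luminescent Caspase-Glo 3/7 after 30 min at room temperature.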
Experiment [2] is described as follows: Caspase-3/7 induction in CHO-K1 cells by small molecules, qHTS cell viability counter screen (AID 1346979). Also: nearly all actives have a fitted effect of over 35% in size. Also: potency is read from the fitted curve at half-maximal effect. Put shortly: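 Viability readout by fluorescence (CellTiter-Fluor) on wild-type CHO-K1 cells exposed for 16hr at 37C and 5% CO2 to compounds delivered in DMSO; reagent incubated 1hr before reading.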
Experiment [3] is described as follows: Caspase-3/7 induction in CHO-K1 cells by small molecules, qHTS assay (AID 1346980). Also: nearly all actives have a fitted effect of over 15% in size. Also: potency is read from the fitted curve at half-maximal effect. The essentials: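 Wild-type CHO-K1 cells exposed to compounds for 17hr at 37 C, 5% CO2. Caspase-3/7 activity then measured by Caspase-Glo 3/7 luminescence after 30min at room temperature.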
Experiment [4] in a line: Caspase-3/7 induction in HepG2 cells by small molecules, qHTS cell viability counter screen (AID 1346981). Also: nearly all actives have a fitted effect of over 30% in size. Also: potency is read from the fitted curve at half-maximal effect. The essentials: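 Cell viability is measured as a cytotoxicity counter screen alongside the Caspase-Glo 3/7 readout in identical wells. Wild-type HepG2 cells are treated with test compounds for 16 hr at 37 C before CellTiter-Fluor addition and a 1-hr incubation.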
Experiment [5] concerns the target Nuclear receptor subfamily 1 group I member 2 (Homo sapiens) (UniProt O75469). As to the kind of experiment: Human pregnane X receptor (PXR) small molecule agonists, qHTS assay (AID 1346982). Also: nearly all actives have a fitted effect of over 35% in size. Also: potency is read from the fitted curve at half-maximal effect. Put shortly:
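Cells: HepG2 stably carrying PXR-Luc. Medium held 5% charcoal-stripped FBS. Compounds in DMSO added after 5 hr plating, incubated 24 hr, then luminescence quantified with ONE-Glo.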

The target of experiment [6] is Nuclear receptor subfamily 1 group I member 2 (Rattus norvegicus) (UniProt Q9R1A7). Nature of the experiment: Rat pregnane X receptor (rPXR) activation by small molecules, qHTS assay (AID 1346983). Also: nearly all actives have a fitted effect of over 20% in size. As to conditions: rPXR luciferase reporter cells, One-Glo luminescence, 24 h; max activation: stronger effect = higher value. Put shortly:
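Cell-based rPXR activation assay: rPXR cells, 2,000 per well, rested 5hr at 37 C, then exposed to compounds in DMSO for 24 hr at 37 C. Luciferase activity read by One-Glo luminescence after 30 min at room temperature.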

Experiment [7] has as its target Nuclear receptor subfamily 1 group I member 2 (Homo sapiens) (UniProt O75469). As to the kind of experiment: CYP3A4 induction through human pregnane X receptor (PXR) by small molecules, qHTS assay (AID 1346984). Also: nearly all actives have a fitted effect of over 40% in size. The essentials: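 Quantitative HTS in DPX-2 cells, i.e. HepG2 transfected with PXR response element and CYP3A4-promoter luciferase. Compounds in DMSO incubated 24hr at 37C; then P450-Glo CYP3A4 substrate, 3uM final, 3hr; One-Glo luminescence.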

For experiment [8], the target named is Acetylcholinesterase (Homo sapiens) (UniProt P22303). As to the kind of experiment: Acetylcholinesterase (AChE) small molecule antagonists: colormetric cell-based qHTS assay (AID 1347395; calls by dose curve; also: nearly all actives have a fitted effect of over 30% in size). The essentials:
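Homogeneous whole-cell format. SH-SY5Y cells seeded overnight, dosed with compound (30 min, 37 C, 5% CO2), then given DTNB/acetylthiocholine cocktail for 90 min at 37 C; colorimetric signal.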

Experiment [9] shares this target. Nature of the experiment: Acetylcholinesterase (AChE) small molecule antagonists: enzyme-based qHTS assay (AID 1347397; calls by dose curve; also: nearly all actives have a fitted effect of over 55% in size). As to conditions: Potency: AChE enzyme activity inhibition. The essentials:
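Colorimetric DTNB read-out of thiocholine released from acetylthiocholine by recombinant human AChE (50 mU/mL as dispensed). Compounds were preincubated 30 min at RT before substrate/DTNB addition, with a 10 min RT reaction.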

For experiment [10] the target is unchanged. As to the kind of experiment: Acetylcholinesterase (AChE) small molecule antagonists: fluorescence cell-based qHTS assay (AID 1347398; calls by dose curve; also: nearly all actives have a fitted effect of over 50% in size). Conditions: Potency: AChE activity. Put shortly:
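SH-SY5Y, 2,000 cells/well, attached overnight; cmpd 30 min 37 C; acetylthiocholine/Thiolite Green cocktail 40 min RT; fluorescence Ex/Em 490/520 nm.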

For experiment [11] the target is unchanged. Nature of the experiment: Acetylcholinesterase (AChE) small molecule antagonists: enzyme-based qHTS assay with human liver microsomes (AID 1347399; calls by dose curve; also: nearly all actives have a fitted effect of over 60% in size). As to conditions: Potency: qHTS inhibition. The essentials: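 Recombinant human AChE (50 mU/mL in the enzyme mix) and human liver microsomes (0.25 mg/mL final) were preincubated with compound and NADPH (0.25 mg/mL final) for 30 min at 37 C. Acetylthiocholine/DTNB was then added; thiocholine was read colorimetrically after 10 min at room temperature.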

Experiment [12] has as its target Cytochrome P450 2D6 (Homo sapiens) (UniProt P10635). Nature of the experiment: Cytochrome P450 Family 2 Subfamily D Member 6 (CYP2D6) small molecule antagonists: luciferase reporter qHTS assay (AID 1671196). Also: nearly all actives have a fitted effect of over 50% in size. Also: potency is read from the fitted curve at half-maximal effect. Put shortly:
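Enzyme and proluciferin substrate were first combined with test chemical for 10 min at room temperature. Adding NADPH regeneration solution started a 1 h reaction, stopped with luciferin detection reagent and read by luminescence 20 min later.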

In experiment [13] the target is Cytochrome P450 2C19 (Homo sapiens) (UniProt P33261). Nature of the experiment: Cytochrome P450 Family 2 Subfamily C Member 19 (CYP2C19) small molecule antagonists: luciferase reporter qHTS assay (AID 1671197). Also: nearly all actives have a fitted effect of over 65% in size. Also: potency is read from the fitted curve at half-maximal effect. The essentials: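 P450-Glo CYP2C19 screening system; proluciferin substrate; DMSO compound stocks; 10 min RT preincubation; NADPH regeneration, 1 h at 37C; luciferin detection reagent, 20 min RT; luminescence as RLU.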

Experiment [14] has as its target Cytochrome P450 2C9 (Homo sapiens) (UniProt P11712). Nature of the experiment: Cytochrome P450 Family 2 Subfamily C Member 9 (CYP2C9) small molecule antagonists: luciferase reporter qHTS assay (AID 1671198). Also: nearly all actives have a fitted effect of over 50% in size. Also: potency is read from the fitted curve at half-maximal effect. The essentials: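 P450-Glo proluciferin substrate with CYP2C9 enzyme; 10 min RT preincubation, then NADPH regeneration 1 h at 37C; luciferin detection reagent 20 min RT, luminescence in relative luminescence units.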

Experiment [15] has as its target Voltage-gated inwardly rectifying potassium channel KCNH2 (Homo sapiens) (UniProt Q12809). Nature of the experiment: Human Ether-a-go-go-Related Gene (hERG) channel small molecule antagonists: fluorescence cell-based qHTS assay (AID 1671200). Also: nearly all actives have a fitted effect of over 50% in size. Also: potency is read from the fitted curve at half-maximal effect. Put shortly: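 Thallium served as the potassium surrogate; its influx into dye-loaded U2OS cells carrying the channel was measured by fluorescence over 2 min.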

Experiment [16] addresses Cytochrome P450 3A4 (Homo sapiens) (UniProt P08684). Nature of the experiment: Cytochrome P450 Family 3 Subfamily A Member 4 (CYP3A4) small molecule antagonists: luciferase reporter qHTS assay (AID 1671201). Also: nearly all actives have a fitted effect of over 50% in size. Also: potency is read from the fitted curve at half-maximal effect. Put shortly:
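Relative luminescence units after 20 min with luciferin detection reagent served as read-out. Beforehand, CYP3A4 turned over a proluciferin substrate for 1 h at room temperature with NADPH regeneration, following 10 min compound preincubation.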

For experiment [17], the target named is Cytochrome P450 1A2 (Homo sapiens) (UniProt P05177). As to the kind of experiment: Cytochrome P450 Family 1 Subfamily A Member 2 (CYP1A2) small molecule antagonists: luciferase reporter qHTS assay (AID 1671199). Also: nearly all actives have a fitted effect of over 50% in size. Also: potency is read from the fitted curve at half-maximal effect. Put shortly:
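Compounds were incubated with CYP1A2 and a luminogenic proluciferin substrate for 10 min at room temperature before the reaction was started with NADPH regeneration solution. After 1 h, detection reagent was added and light output, proportional to CYP activity, was recorded.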

“And” between values parts separate entries of the source, which are not always exact repeats. Equal entries are not always repeated. Unmarked numbers belong to inactive results. Inconclusive results are not listed. The source made the active and inactive calls. Unless noted, calls follow the shape of the dose curve; as a rule, active = well fitted curve in the direction sought with a large enough effect in the repeat runs; inconclusive = weak or mixed curves; inactive = no such curve, though single readings can be large; an effect the other way counts as inactive or inconclusive.
% is scaled to controls: 0 for no effect and ±100 for the full control effect.

Chain of Acetylcholinesterase (Homo sapiens) (P22303 whole entry, looked up): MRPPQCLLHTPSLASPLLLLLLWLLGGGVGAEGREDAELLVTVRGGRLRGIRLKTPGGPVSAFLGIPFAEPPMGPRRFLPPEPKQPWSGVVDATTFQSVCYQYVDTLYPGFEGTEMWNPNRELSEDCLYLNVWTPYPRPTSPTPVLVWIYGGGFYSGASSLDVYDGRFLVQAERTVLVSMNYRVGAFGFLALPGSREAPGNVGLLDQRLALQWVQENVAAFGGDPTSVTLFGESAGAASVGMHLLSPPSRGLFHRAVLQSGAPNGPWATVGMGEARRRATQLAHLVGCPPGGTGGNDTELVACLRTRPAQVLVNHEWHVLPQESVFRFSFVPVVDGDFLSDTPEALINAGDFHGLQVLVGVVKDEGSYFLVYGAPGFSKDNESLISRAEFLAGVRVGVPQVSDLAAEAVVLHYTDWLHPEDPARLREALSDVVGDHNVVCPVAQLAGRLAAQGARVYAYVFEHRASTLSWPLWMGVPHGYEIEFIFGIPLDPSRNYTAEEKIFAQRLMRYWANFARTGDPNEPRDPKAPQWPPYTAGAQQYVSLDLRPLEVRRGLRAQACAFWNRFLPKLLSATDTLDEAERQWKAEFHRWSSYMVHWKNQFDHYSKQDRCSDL
Chain of Voltage-gated inwardly rectifying potassium channel KCNH2 (Homo sapiens) (Q12809 whole entry, looked up): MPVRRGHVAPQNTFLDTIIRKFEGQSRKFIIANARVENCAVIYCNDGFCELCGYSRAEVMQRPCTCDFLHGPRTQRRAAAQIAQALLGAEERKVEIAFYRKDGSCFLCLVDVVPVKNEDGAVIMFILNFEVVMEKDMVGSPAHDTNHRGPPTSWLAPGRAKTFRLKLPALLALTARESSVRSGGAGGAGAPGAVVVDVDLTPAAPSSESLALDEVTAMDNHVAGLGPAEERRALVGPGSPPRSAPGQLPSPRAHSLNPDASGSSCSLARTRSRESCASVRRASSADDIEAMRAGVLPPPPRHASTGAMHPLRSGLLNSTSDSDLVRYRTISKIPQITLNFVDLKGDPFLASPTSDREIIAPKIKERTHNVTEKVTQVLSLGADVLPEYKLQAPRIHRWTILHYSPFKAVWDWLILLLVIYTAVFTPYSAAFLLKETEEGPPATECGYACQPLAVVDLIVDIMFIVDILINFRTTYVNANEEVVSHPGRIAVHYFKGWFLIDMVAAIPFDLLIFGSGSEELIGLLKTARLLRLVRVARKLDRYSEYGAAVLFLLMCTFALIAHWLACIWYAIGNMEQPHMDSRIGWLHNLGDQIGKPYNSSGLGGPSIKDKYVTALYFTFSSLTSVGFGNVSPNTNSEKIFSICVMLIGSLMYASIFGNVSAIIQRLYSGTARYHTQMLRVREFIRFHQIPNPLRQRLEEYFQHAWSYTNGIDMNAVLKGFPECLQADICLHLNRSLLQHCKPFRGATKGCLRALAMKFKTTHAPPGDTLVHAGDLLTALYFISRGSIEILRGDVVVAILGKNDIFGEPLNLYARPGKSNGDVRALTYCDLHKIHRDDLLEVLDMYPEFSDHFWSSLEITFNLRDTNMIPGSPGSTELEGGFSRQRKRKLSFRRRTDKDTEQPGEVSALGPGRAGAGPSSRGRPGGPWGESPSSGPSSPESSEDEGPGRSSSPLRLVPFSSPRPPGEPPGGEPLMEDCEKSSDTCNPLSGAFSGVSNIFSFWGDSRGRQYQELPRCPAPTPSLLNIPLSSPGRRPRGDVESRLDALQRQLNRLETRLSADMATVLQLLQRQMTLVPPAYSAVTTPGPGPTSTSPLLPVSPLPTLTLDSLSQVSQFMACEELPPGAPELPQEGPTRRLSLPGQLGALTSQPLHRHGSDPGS
Chain of Nuclear receptor subfamily 1 group I member 2 (Homo sapiens) (O75469 whole entry, looked up): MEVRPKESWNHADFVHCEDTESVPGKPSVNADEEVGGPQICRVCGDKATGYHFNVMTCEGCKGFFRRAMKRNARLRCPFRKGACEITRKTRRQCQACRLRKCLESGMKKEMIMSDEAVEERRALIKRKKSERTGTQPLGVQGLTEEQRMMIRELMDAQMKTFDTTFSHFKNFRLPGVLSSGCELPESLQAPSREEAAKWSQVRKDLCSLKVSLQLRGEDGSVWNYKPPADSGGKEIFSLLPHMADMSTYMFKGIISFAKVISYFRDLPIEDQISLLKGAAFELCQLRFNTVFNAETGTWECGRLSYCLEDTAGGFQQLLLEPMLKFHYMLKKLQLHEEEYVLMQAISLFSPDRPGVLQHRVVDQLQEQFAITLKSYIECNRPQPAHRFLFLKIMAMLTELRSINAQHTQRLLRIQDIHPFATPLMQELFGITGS
Chain of Nuclear receptor subfamily 1 group I member 2 (Rattus norvegicus) (Q9R1A7 whole entry, looked up): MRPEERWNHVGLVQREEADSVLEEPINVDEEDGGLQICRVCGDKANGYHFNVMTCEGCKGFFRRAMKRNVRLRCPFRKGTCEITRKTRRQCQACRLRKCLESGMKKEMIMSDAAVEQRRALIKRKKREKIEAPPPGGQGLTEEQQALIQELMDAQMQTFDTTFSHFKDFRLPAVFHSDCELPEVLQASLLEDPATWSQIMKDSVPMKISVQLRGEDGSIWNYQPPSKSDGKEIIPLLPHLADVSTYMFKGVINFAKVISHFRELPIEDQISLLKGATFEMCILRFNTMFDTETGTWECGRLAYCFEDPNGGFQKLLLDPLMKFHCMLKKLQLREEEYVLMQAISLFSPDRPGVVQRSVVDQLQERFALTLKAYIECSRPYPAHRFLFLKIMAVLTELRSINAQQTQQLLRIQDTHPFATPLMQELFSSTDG
Chain of Cytochrome P450 2C9 (Homo sapiens) (P11712 whole entry, looked up): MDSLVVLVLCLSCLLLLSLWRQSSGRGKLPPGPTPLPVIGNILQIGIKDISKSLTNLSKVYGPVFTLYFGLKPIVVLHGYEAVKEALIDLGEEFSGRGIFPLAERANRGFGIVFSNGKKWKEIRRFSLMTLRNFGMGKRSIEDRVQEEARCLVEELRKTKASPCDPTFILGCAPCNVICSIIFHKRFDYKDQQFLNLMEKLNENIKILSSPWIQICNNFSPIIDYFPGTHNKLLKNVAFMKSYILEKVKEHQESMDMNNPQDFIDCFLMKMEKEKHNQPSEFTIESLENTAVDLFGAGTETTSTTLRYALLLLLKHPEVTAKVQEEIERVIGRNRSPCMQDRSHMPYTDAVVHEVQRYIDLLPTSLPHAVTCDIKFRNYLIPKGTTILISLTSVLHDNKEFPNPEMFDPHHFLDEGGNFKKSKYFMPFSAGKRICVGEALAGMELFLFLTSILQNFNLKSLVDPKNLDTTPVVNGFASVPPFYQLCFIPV
Chain of Cytochrome P450 2D6 (Homo sapiens) (P10635 whole entry, looked up): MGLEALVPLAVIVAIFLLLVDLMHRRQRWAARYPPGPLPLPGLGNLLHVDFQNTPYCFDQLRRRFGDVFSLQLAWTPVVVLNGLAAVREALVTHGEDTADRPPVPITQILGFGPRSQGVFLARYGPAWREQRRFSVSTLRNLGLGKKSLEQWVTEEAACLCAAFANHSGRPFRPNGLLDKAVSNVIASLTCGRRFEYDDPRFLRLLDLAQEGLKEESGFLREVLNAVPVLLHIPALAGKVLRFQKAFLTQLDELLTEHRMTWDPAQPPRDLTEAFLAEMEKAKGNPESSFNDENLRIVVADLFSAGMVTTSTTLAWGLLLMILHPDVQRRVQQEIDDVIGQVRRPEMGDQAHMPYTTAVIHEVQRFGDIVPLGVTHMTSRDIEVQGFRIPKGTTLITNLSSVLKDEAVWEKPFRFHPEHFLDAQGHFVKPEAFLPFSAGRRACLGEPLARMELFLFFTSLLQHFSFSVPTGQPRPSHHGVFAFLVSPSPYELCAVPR
Chain of Cytochrome P450 3A4 (Homo sapiens) (P08684 whole entry, looked up): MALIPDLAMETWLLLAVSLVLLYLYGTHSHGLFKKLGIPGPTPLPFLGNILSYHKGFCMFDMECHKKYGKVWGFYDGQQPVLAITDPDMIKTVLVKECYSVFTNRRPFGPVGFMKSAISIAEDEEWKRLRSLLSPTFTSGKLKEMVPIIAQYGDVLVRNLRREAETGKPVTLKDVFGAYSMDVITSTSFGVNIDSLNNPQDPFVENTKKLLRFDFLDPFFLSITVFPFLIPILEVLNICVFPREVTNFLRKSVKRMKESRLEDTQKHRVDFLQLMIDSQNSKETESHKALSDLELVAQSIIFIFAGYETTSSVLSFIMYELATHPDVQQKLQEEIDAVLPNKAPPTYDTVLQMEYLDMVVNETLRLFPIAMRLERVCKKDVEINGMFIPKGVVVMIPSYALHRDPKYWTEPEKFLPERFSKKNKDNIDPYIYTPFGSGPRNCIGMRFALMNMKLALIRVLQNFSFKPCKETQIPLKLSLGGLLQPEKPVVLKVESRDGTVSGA
Chain of Cytochrome P450 2C19 (Homo sapiens) (P33261 whole entry, looked up): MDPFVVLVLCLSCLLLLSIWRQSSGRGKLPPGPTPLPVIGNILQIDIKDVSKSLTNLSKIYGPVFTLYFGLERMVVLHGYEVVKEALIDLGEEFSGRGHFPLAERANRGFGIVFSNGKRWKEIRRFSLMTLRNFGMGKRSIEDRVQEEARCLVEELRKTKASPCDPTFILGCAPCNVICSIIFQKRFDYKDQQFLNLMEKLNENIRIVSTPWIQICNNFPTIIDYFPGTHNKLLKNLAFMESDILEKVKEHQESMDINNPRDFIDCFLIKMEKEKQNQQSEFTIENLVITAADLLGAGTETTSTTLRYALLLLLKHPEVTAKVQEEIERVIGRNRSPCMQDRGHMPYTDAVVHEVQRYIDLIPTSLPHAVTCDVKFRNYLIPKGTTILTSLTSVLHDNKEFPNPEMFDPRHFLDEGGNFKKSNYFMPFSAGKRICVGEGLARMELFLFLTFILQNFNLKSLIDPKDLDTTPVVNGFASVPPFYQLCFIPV

Turning to `C[N+]1(C)[C@@H]2CC[C@H]1CC(OC(=O)C(CO)c1ccccc1)C2` (stereo partly drawn), the Potency entry in experiment [1], in [2], in experiment [3], in [4], in experiment [5] and in [7] was “inactive” each time. Moreover, the Potency result in [8], in [9], in [10], in [11], in [12] and in experiment [13] was “inactive” in each case. The Potency entry in experiment [14], in [15] and in [16] was “inactive” throughout. Moreover, the max activation in experiment [6] was 5.17% and -0.275%.
On to `CCNc1nc(NC(C)C(C)C)nc(SC)n1` (stereo not drawn), for which the Potency entry in experiment [1], in experiment [2], in experiment [3], in experiment [4], in [8] and in experiment [9] was “inactive” in each case. In addition, the Potency result in [10], in experiment [11], in experiment [12], in experiment [15] and in experiment [16] was “inactive” each time. Also, the Potency is 30.6 µM (active) in [5], 39.9 µM (active) in experiment [13] and 25.2 µM (active) in experiment [17].
Take `CCN(CC)CCc1c[nH]c2ccccc12`: the Potency result in experiment [1], in experiment [2], in experiment [3], in experiment [4], in experiment [5] and in experiment [8] was “inactive” each time. Also, the Potency result in [9], in experiment [10], in [11], in experiment [13], in experiment [14] and in experiment [15] was “inactive” in each case. Moreover, the Potency entry in [16] is “inactive”. For the same molecule, the Potency in experiment [12] is 5.26 µM (active); in experiment [17] it was 52.6 µM (active).
Turning to `[O]=[Cr](=[O])([OH])[O][Cr](=[O])(=[O])[OH]`, the Potency was 9.78 µM (active) and 13.7 µM (active) in experiment [1]; 7.77 µM (active) and 15.3 µM (active) in experiment [2]; 5.5 µM (active) and 4.85 µM (active) in [4]; 8.71 µM (active) and 9.67 µM (active) in experiment [5]. Moreover, the Potency entry in experiment [3], in [7], in experiment [8], in experiment [9], in experiment [10] and in experiment [11] was “inactive” each time. In addition, the Potency entry in experiment [12], in [13], in [15] and in experiment [16] was “inactive” throughout. Besides, the max activation in experiment [6] was -13.2% and 6.2%.
Consider `CC(=O)[O][Pb]([c]1ccccc1)([c]1ccccc1)[c]1ccccc1`, for which the Potency was 2.43 µM (active) in experiment [1]; 386 nM (active) in experiment [2]; 0.486 µM (active) in experiment [3]; 10.9 µM (active) in experiment [4]; 22.4 µM (active) in [12]; 8.94 µM (active) in experiment [13]. Besides, the results for the Potency in experiment [14], in experiment [17] and in [16] were 3.17 µM (active), 39.9 µM (active) and 10 µM (active), respectively. Also, the Potency entry in experiment [5], in experiment [8], in [9], in experiment [10] and in experiment [11] was “inactive” in each case.
Consider `BrCC(Br)(Br)Br`, for which the Potency result in experiment [1], in experiment [2], in experiment [3], in experiment [4], in experiment [5] and in experiment [8] was “inactive” throughout. In addition, the Potency entry in experiment [9], in experiment [10], in experiment [11], in experiment [12], in [13] and in experiment [14] was “inactive” each time. Besides, the Potency entry in experiment [17], in experiment [15] and in experiment [16] was “inactive” in each case.
In the case of `CCN(CC)CCN1C(=O)CN=C(c2ccccc2F)c2cc(Cl)ccc21`, the Potency entry in [1], in experiment [2], in experiment [3], in [4], in experiment [7] and in [8] was “inactive” each time. The Potency result in [9], in experiment [10], in experiment [11], in experiment [13] and in [17] was “inactive” throughout. Moreover, the Potency is 13.3 µM (active) in experiment [5] and 3.79 µM (active) in experiment [15]. The max activation in [6] is 8.1%.

For the origin of these results see PubChem BioAssay (Tox21).
